TEAD-YAP inh – TEAD-YAP interaction inhibition; HEK-TIYL cells, TEAD-Gal4/YAP UAS-luciferase luminescence; inhibition, % at 9.12 µM; actives 1.4% (n = 640,000); AID 1259422; in the data active = inhibition above about 32%;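 also: 0% = median of test compound wells and 100% = reference inhibitor wells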
GPR151 activ – activators of human GPR151; actives 1% (n = 650,000); AID 1508602; PathHunter beta-arrestin GPR151 cells, luminescence; Q8TDV0; activation, % at 11.2 µM; in the data active = activation above about 4.9%;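 also: 0% = median of compound wells and 100% = cells with positive control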
Target sequence (Q8TDV0 whole entry, looked up): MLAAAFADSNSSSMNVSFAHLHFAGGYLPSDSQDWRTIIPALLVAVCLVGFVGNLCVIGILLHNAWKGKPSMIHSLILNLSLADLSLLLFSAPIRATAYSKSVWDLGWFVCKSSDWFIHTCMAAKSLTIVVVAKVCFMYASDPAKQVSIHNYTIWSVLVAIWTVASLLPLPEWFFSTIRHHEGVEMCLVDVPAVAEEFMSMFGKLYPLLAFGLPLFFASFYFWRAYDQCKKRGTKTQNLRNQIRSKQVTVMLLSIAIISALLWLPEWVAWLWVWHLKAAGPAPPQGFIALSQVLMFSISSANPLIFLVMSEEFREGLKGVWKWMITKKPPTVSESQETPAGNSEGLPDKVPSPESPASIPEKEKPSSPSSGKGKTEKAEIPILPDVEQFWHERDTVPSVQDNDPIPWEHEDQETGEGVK
FBW7 activator – activators of human E3 ligase FBW7; normalized activity (activation), % at 26.1 µM; AlphaScreen FBW7–phospho-cyclin E peptide binding, activator screen; actives 0.13% (n = 650,000); in the data active = normalized activity above about 1.9%;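 also: purified mutant Fbw7 with reduced substrate affinity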
MITF primary – inhibitors of human MITF. AlphaScreen MITF homodimerization, bead proximity signal. O75030. inhibition, % at 2.6 µM. actives 0.91% (n = 650,000). AID 1259374; in the data active = inhibition above about 50%;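 also: 0% = vehicle wells with protein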
GPR151 conf act – confirmation of human GPR151 activators; shares compounds with GPR151 activ; GPR151 PathHunter beta-arrestin cells, luminescence, 90 min; % of EA-reagent control over plate median; activation, % at 11.2 µM; 6,700 tested, under 10 active;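 active = mean percent activation across replicates above the confirmation screen cutoff of 4.91%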
GPR119 counter – GPR119 activation, counter-screen for GPR151 activators; actives 0.3% (n = 6,700); AID 1508611; activation, % at 11.2 µM; GPR119 PathHunter beta-arrestin cells, luminescence, 90 min; 0 = compound-well median, 100 = enzyme-acceptor control; shares compounds with GPR151 activ;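 active = mean percent activation in the counterscreen above 29.09%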;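 also: counterscreen on off-target GPR119 to flag nonselective hits from the GPR151 activator screen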
Starred values were filed as active, the others as inactive; . = no result given; ! = not confirmed by another sample. Only some compounds are listed: those with a hit (about 3.5% of all), similar ones and a draw of the others.

SMILES	TEAD-YAP inh	GPR151 activ	FBW7 activator	MITF primary	GPR151 conf act	GPR119 counter
C=CCOC(=O)c1[nH]c2c(c1C)C(=O)CC(c1ccc(OC)cc1)C2 (stereo not drawn)	-35	1	0	1	.	.
COc1ccc(S(=O)(=O)N2CCN(CC(=O)c3ccco3)CC2)cc1OC	2	12*	0	7	0	0
C/C=C/C(=O)Nc1ccc(-c2nc3ccccc3[nH]2)cc1	-57	-4	0	6	.	.
CCC(Nc1c([N+](=O)[O-])cc(C(F)(F)F)cc1[N+](=O)[O-])C(=O)O (stereo not drawn)	4	6.0*	0	-4	0	7
O=C(Cn1ncn2nc(-c3cccs3)cc2c1=O)NC1CCN(Cc2ccccc2)CC1	-6	13*	0	-4	1	-6
COc1cccc(NC(=O)CN(C)CC(=O)Nc2ccccc2-c2ccccc2)c1	-8	5.7*	0	46	-1	-10
O=S(=O)(NCc1cn2ccsc2n1)c1ccc(-c2ccccc2)cc1	2	1	1	5	.	.
O=C(NCC1CCCO1)c1cc(=O)[nH]c2ccc(Br)cc12 (stereo not drawn)	2	6.7*	0	12	-1	-15
CN(C)S(=O)(=O)c1cccc(C(=O)n2ncc(C#N)c2N)c1	5	5.3*	0	-8	0	0
COc1ccccc1NC(=O)c1c(NC(C)=O)sc2c1CCC(C(C)(C)C)C2 (stereo not drawn)	-1	1	0	1	.	.
CCOC(=O)CSc1nc(C2CC2)nc2sc(C)c(C)c12	-2	-1	0	20	.	.
CC(C)c1ccccc1OCCCNC(C)(C)C	12	7.1*	0	38	0	1
Cc1ccc(S(=O)(=O)NCCC(=O)NCCC(C)C)cc1	5	2	0	7	.	.
O=C(COC(=O)CCOc1ccccc1)Nc1ccc(S(=O)(=O)N2CCCC2)cc1	16	-1	0	13	.	.
Cc1ccccc1-n1c(C)nc2sc3c(c2c1=O)CCC3	7	-1	0	6	.	.
CCOc1ccc(NC(=O)C(Sc2ccccc2)c2ccccc2)c([N+](=O)[O-])c1 (stereo not drawn)	-14	6.1*	0	7	1	18
Cc1ccccc1C(=O)NCc1nc(-c2ccccc2)no1	1	6.9*	0	2	-1	-12
CC(C)Cn1c(SCc2ccc([N+](=O)[O-])cc2)nnc1-c1ccncc1	6	5.9*	0	8	0	3
Fc1ccc(-c2cnc3ccc4ccncc4c3c2)cc1	-8	0	0	16	.	.
COc1ccc(CC2(CO)CCN(S(=O)(=O)c3cc(C)cs3)CC2)cc1	3	0	0	-14	.	.
Clc1ccc2nc(CSc3nncn3-c3ccccc3)cn2c1	1	5.1*	0	1	0	6
CCCNC(=O)Cn1cnc2c(nnn2-c2cc(C)cc(C)c2)c1=O	9	7.0*	0	0	0	-1
COC(=O)C1=C(C)Nc2ncnn2C1c1cccc(OC)c1 (stereo not drawn)	-2	1	0	19	.	.
CC(=O)c1ccc(OCc2cc(C(=O)NC(C)CCn3cccn3)no2)cc1 (stereo not drawn)	-49	6.3*	0	9	1	-3
CC(NS(=O)(=O)c1ccc2c3c(cccc13)C(=O)N2)C1C2CC3CC(C2)CC1C3 (stereo not drawn)	-4	0	0	5	.	.
SMILES	TEAD-YAP inh	GPR151 activ	FBW7 activator	MITF primary	GPR151 conf act	GPR119 counter
CCOC(=O)c1c(N)sc(-c2ccccc2)c1C	-40	6.2*	0	1	0	-2
O=C(Nc1cccc(Cl)c1)N1CCN(c2ccc(Nc3cccnc3)nn2)CC1	-4	6.1*	0	16	1	1
CC(CN1c2ccccc2Sc2ccccc21)N(C)C (stereo not drawn)	-7	7.4*!	0	-7	-1	-5
O=C(CSc1nnc(N2CCN(c3ccccc3)CC2)s1)c1ccccc1	-24	-1	0	12	.	.
O=S1(=O)N=C(N(CCO)/N=C/c2ccc(Cl)cc2Cl)c2ccccc21	4	2	0	7	.	.
Cc1cccc(Cc2c(C)nc3c(C(=O)NCC4CCCO4)cnn3c2C)c1 (stereo not drawn)	-1	5.1*	0	-10	0	-1
Cc1ccc(OCCCCn2cncn2)c(I)c1	-30	1	0	-19	.	.
COc1ccc(N2C(N)=C(C#N)C(c3ccc(Br)cc3)C3=C2CC(C)(C)CC3=O)cc1 (stereo not drawn)	4	0	0	-7	.	.
Cc1nc(C)n(-c2ccc(Nc3cc(-c4cnn(C)c4)ccn3)cc2)n1	20	-1	1	8	.	.
O=C(COc1ccc(Cl)cc1Cl)Nc1ccc(NC(=O)c2ccco2)c(Cl)c1	-17	0	0	-2	.	.
Cc1nc(SCC(O)CCl)c([N+](=O)[O-])[nH]1 (stereo not drawn)	-3	8.5*	0	2	0	1
Cc1ccc2cc(N)ccc2n1	-5	0	0	6	.	.
Cc1ccc(C)c(OCCN2CCNCC2)c1	6	9.0*	0	35	0	2
Cc1ccccc1CNC(=O)CN(c1cccc([N+](=O)[O-])c1)S(C)(=O)=O	2	6.4*	0	6	0	-13
Brc1cccc(OCCN2CCNCC2)c1	-10	-2	-1	29	.	.
O=C(COC(=O)CN1C(=O)c2cccc([N+](=O)[O-])c2C1=O)OCN1C(=O)c2ccccc2C1=O	-12	4.9*	1	34	0	4
COc1ccc(NC(=O)n2cc(C)cn2)cc1OC	-1	5.2*	0	16	0	-10
O=C(Cn1c(-c2cccnc2)nc2ccccc21)NCc1ccccc1Cl	-8	5.6*	0	7	0	2
O=C(Cn1c(=O)oc2cc(S(=O)(=O)N3CCc4ccccc43)ccc21)NC1CCCC1	9	7.5*	0	-7	1	-6
CCOC(=O)c1c(NC(=O)CSc2nnc(CNC(=O)c3cccc(F)c3)n2-c2ccc([N+](=O)[O-])cc2)sc2c1CCCCC2	-3	5.5*	0	-1	0	-1
COc1ccc(NC(=O)CCS(=O)(=O)c2ccc3c(c2)SCC(=O)N3)cc1Cl	-1	5.2*	0	3	1	6

Assay outcomes as filed in PubChem BioAssay.
